ATXN viability: Viability Counterscreen for Primary qHTS for Inhibitors of ATXN expression; hit rate 0.49% among 400,000; S2 cells (HEK-293 line with an ATXN2-luciferase reporter) viability, CellTiter-Fluor protease fluorescence, 24 h; Potency, µM (series often up to 56.7 µM), actives largely listed as cytotoxic; note: nearly all actives have a fitted effect of over 40% in size
TGFb SMAD3 inh: qHTS for Inhibitors of TGF-b; Potency, µM (titrated, usually from 46.1 µM), hits mostly inhibitors; hit rate 1.2% among 410,000; HepG2 CAGA-GFP TGF-b/SMAD3 reporter, GFP fluorescence, 18 h; TGF-beta stimulated, 500 pg/mL final; note: nearly all actives have a fitted effect of over 65% in size
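TGF-beta reporter screen: HEPG2 CAGA-GFP, 1% FBS, 500 pg/mL TGF-beta final, 18 h; per-cell GFP summed per well; curves fitted and categorized by class.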
Nrf2 block: Nrf2 qHTS screen for inhibitors; hit rate 2.1% among 360,000; AID 504444, 2011; Potency, µM (series often up to 46 µM), hits mostly inhibitors; A549 ARE-Fluc reporter, luciferase luminescence, 18-24 h; note: nearly all actives have a fitted effect of over 60% in size
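Nrf2 activity is the BugLite luminescence, read 15 min after reagent at room temperature, following CellTiter-Fluor cytotoxicity readout (30 min, 37C). Compound titrations were applied for 18-24 h to 5000 A549 ARE_Fluc cells/well in 5% FBS OPTI-MEM.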
A549 viability: Nrf2 qHTS screen for inhibitors: counterscreen for cytotoxicity. A549 ARE-Fluc cells, CellTiter-Fluor viability, 18-24 h. Potency, µM (series often up to 46 µM), usual class: inhibitors. hit rate 0.16% among 390,000
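Cytotoxicity counterscreen: CellTiter-Fluor fluorescence was measured in A549 ARE_Fluc cells after 18-24 h of compound exposure in a concentration series. The subsequent BugLite luminescent read reports ARE-luciferase activity.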
ATXN2 expr inh: Primary qHTS for Inhibitors of ATXN expression | HEK-293 ATXN2-luciferase reporter, luminescence, 24 h | Potency, µM (top dose mostly 57 µM), hits mostly inhibitors | hit rate 0.72% among 360,000; note: nearly all actives have a fitted effect of over 55% in size
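qHTS (up to 57 uM final) was run with 24 h compound exposure of reporter cells at 37 °C. Each well was multiplexed: SteadyGlo luminescence measured ATXN2-luciferase expression after a fluorogenic Gly-Phe-AFC viability readout (25 uM final).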
HepG2 tox: qHTS for Inhibitors of TGF-b: Cytotox Counterscreen | HepG2 CAGA-GFP viability, ATP luminescence, 18 h | Potency, µM (top dose mostly 46.1 µM), actives largely listed as cytotoxic | hit rate 0.76% among 410,000
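CellTiter-Glo luminescence gave cytotoxicity after 18 hours at 37 degrees C. The cells were HepG2 CAGA-GFP in 1% FBS DMEM, stimulated with 500 pg/mL TGF-beta after compound addition. %Activity was normalised to no-cell wells (complete cell-killing) and DMSO (no toxicity), and curves were fitted and classified.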
Each line names hits and unclear results; the compound was inactive in the other large screens. A selection: hits, their analogues and other compounds. The true share with any hit is near 3.8%. Calls come from the whole dose curve; as a rule, active = well fitted curve in the direction sought with a large enough effect; inconclusive = small, poorly fitted or top-dose-only effect, or another doubt; inactive = no such curve, though single readings can be large; an effect the other way counts as inactive or inconclusive.

CCn1c(C(=O)N2CCCC(C(=O)NCCCc3ccccc3)C2)cc2sccc21 (stereo not given)	Nrf2 block 16µM, A549 viability inconclusive
COc1ccc(C(=O)Cn2c(C(=O)/C=C/c3ccccc3)nc3ccccc32)cc1	ATXN viability inconclusive, Nrf2 block inconclusive, ATXN2 expr inh 22µM
CN(CC(=O)NCc1ccc(Cl)cc1)S(=O)(=O)c1ccc2[nH]c3c(c2c1)CCCC3	ATXN viability inconclusive, TGFb SMAD3 inh inconclusive, Nrf2 block 16µM, ATXN2 expr inh inconclusive
COc1cc(F)c(S(=O)(=O)N2CCN(S(=O)(=O)c3cccc(NC(C)=O)c3)CC2)c(F)c1	none (no result: ATXN viability, TGFb SMAD3 inh, ATXN2 expr inh, HepG2 tox)
O=C(Nc1cccs1)Nc1ccc(Br)cc1F	TGFb SMAD3 inh 11.2µM
O=c1c2cc3c(cc2n(Cc2cccc(F)c2)c(=O)n1Cc1nc(-c2ccccc2)no1)OCO3	Nrf2 block inconclusive
CCOC(=O)N1CCC(N2C(=O)c3ccccc3C2Nc2ccccc2C)CC1 (stereo not given)	none
COc1ccccc1C(=O)NCCC(=O)Nc1ccc(S(=O)(=O)N2CCC(C)CC2)cc1	Nrf2 block 12µM
COc1ccccc1NC(=O)C(=O)N/N=C/c1ccc([N+](=O)[O-])s1	none
CC[n+]1c(/C=C/N(C)c2ccccc2)n(-c2ccccc2)c2ccc(-c3nc4ccccc4s3)cc21	ATXN viability 13.4µM, TGFb SMAD3 inh 5.62µM, Nrf2 block inconclusive, A549 viability inconclusive, ATXN2 expr inh 4.74µM
CCCCn1c(/N=C/c2ccccc2NS(=O)(=O)c2ccc(C)cc2)nc2ccccc21	TGFb SMAD3 inh 15.8µM
CCN(Cc1ccccc1)C(=O)c1cccc(S(=O)(=O)N2CCN(c3ccc(F)cc3)CC2)c1	TGFb SMAD3 inh inconclusive, Nrf2 block 15µM
CC(C)(C)NC(=O)c1ccc2nsnc2c1	none
S=c1[nH]cnc2sc(Nc3ccccc3)nc12	ATXN viability 11.2µM, Nrf2 block inconclusive (no result: ATXN2 expr inh)
Cc1ccc(CN2CCc3nc(N4CCN(C)CC4)ncc3C2)s1	none (no result: Nrf2 block)
CCOC(=O)C1=C(COC(=O)c2ccc([N+](=O)[O-])s2)NC(=O)NC1C (stereo not given)	ATXN viability inconclusive, TGFb SMAD3 inh 11.2µM (no result: ATXN2 expr inh)
CCc1cc(C(=O)N2CCN(c3ccccn3)CC2)sc1C	Nrf2 block inconclusive
CCc1ccc(Cn2c(CNS(=O)(=O)c3ccc4c(c3)CCCC4)nc3cccnc32)cc1	TGFb SMAD3 inh inconclusive (no result: ATXN viability, Nrf2 block, ATXN2 expr inh)
Nc1ccccc1Oc1ccc2ccccc2c1	TGFb SMAD3 inh 16µM (no result: ATXN2 expr inh)
Cc1ccc(/C=C2/NC(=O)N(c3ccccc3)C2=O)o1	none (no result: A549 viability)
Cc1ccc(C(C(=O)NCC2CCCO2)N(Cc2ccccc2)C(=O)c2ccc(-c3ccccc3)[nH]2)o1 (stereo not given)	ATXN viability inconclusive, TGFb SMAD3 inh inconclusive, Nrf2 block inconclusive, A549 viability inconclusive
O=S(=O)(Nc1cccc2cccnc12)c1ccc(Br)cc1	Nrf2 block 8.2µM, A549 viability inconclusive (no result: ATXN viability, TGFb SMAD3 inh, ATXN2 expr inh, HepG2 tox)
COc1cc(C2NC(=O)NC3=C2C(=O)OC3)cc(OC)c1OC (stereo not given)	none
O=[N+]([O-])c1cccc(S(=O)(=O)NCc2ccncc2)c1	Nrf2 block 7.3µM, A549 viability inconclusive
Cc1cc(C)cc(N(C)S(=O)(=O)c2nnc(NC(=O)COc3ccc(Cl)cc3)s2)c1	Nrf2 block inconclusive (no result: ATXN viability, ATXN2 expr inh)
COc1ccccc1-n1cc(C(=O)N2CCCC(CO)(Cc3ccccc3C)C2)cn1 (stereo not given)	TGFb SMAD3 inh inconclusive
O=C(Nc1cccs1)Nc1ccc(F)cc1F	Nrf2 block inconclusive
